Each compound was assayed on WEE1. Conditions: concentration: 1 μM, replicates: in singlicate; n = 1.
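Note: KINOMEscan kinase panel screen.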

Row | SMILES | %Inh
1 | CC(C)(C)n1cnc2c(N)ncnc21 [SKF-97359] | 0%
2 | Cc1cccc(Cn2ccn3c(=O)cc(N4CCOCC4)nc23)c1 [GSK2297542] | 22%
3 | c1ccc(-c2cc(-c3c[nH]nc3-c3ccccn3)ccn2)cc1 [GW576604] | 2%
4 | O=C(Nc1cccc(-c2nn3ncccc3c2-c2ccnc(Nc3cccc(C(F)(F)F)c3)n2)c1)c1c(F)cccc1F [GSK299495] | 2%
5 | COc1cc2c(cc1OC[C@@H](O)CO)ncc1c3ccc(C#N)cc3[nH]c21 | 0%
6 | N#Cc1ccc(-c2cc(-c3c[nH]nc3-c3ccccn3)ccn2)cc1 [GW693028] | 2%
7 | Fc1ccc(-c2ncn(CCCN3CCOCC3)c2-c2ccccn2)cc1 [SB-211742] | 21%
8 | COc1ccc(Nc2nccc(N3CCC(NC(=O)Nc4cccc(C(C)=O)c4)C3)n2)cc1 (stereo not drawn) [GSK1379731] | 6%
9 | Cn1cc(-c2ccc3c(c2)CCN3C(=O)Cc2ccccc2Cl)c2c(N)ncnc21 [GSK2608885] | 0%
10 | CNc1ncnc2[nH]ncc12 [SKF-18355] | 5%
11 | Cc1cccc(-c2nc(Nc3ccc4ncsc4c3)c3ccccc3n2)n1 [GW867588] | 8%
12 | [2H]C([2H])(c1cccc(C(F)(F)F)c1C)n1ccn2c(=O)nc(N3CCOCC3)cc12 [GSK2336394] | 9%
13 | Cc1c2ccc(N(C)c3ccnc(Nc4cccc(S(N)(=O)=O)c4)n3)cc2nn1Cc1ccccc1.Cl.Cl [GW787226] | 0%
14 | O=C(c1ccc(-c2cc(-c3c[nH]nc3-c3ccccn3)ccn2)cc1)N1CCOCC1 [GW812171] | 0%
15 | CCn1cnc2c(N)ncnc21 [GW345098] | 2%
16 | Cl.Nc1ncnc2occ(-c3ccc(NC(=O)Nc4cc(C(F)(F)F)ccc4F)cc3)c12 [SB-707548] | 10%
17 | CC(=O)Nc1ccc(COc2ccc(Nc3ccnc4cc(-c5ccccn5)ccc34)cc2)cc1.Cl [GW440148] | 18%
18 | Cc1nnc(-c2ccc3occ(-c4ccc(C(C)O)cc4)c3c2)o1 (stereo not drawn) | 8%

Row | SMILES | %Inh
19 | Cc1nnc(-c2ccc3ncc(-c4ccc(S(C)=O)cc4)n3c2)o1 (stereo not drawn) | 0%
20 | c1ccc(-c2n[nH]cc2-c2ccnc3ccccc23)nc1 [GW271431] | 9%
21 | CCCCCc1nc2c(N)ncnc2n1CCCCC [SKF-97255] | 0%
22 | CN1c2ccc(CNc3ccc(F)cc3)cc2-c2c(cnn2C)S1(=O)=O | 2%
23 | NCC(NC(=O)c1cc(-c2cn[nH]c2)c(-c2ccnc3[nH]ccc23)s1)c1ccccc1.O=C(O)C(F)(F)F.O=C(O)C(F)(F)F (stereo not drawn) [GSK1325775] | 0%
24 | O=C(Nc1n[nH]c2cc(-c3cccc(F)c3)ccc12)C1CC1 [SB-735464] | 0%
25 | COc1ccc(COc2cc(-n3cnc4ccccc43)sc2C(N)=O)cc1 [GSK1024304] | 0%
26 | CN(C(=O)c1ccc(-c2cc(-c3c[nH]nc3-c3ccccn3)ccn2)cc1)C1CCOCC1 [GW810083] | 0%
27 | O=c1cc(N2CCOCC2)nc2n(Cc3cccc(Cl)c3Cl)c(C3CC3)nn12 [GSK2358994] | 0%
28 | COc1cc2ncn(-c3cc(OCc4sccc4Cl)c(C(N)=O)s3)c2cc1OC [GSK448459] | 4%
29 | CCc1ccnc(/C=C/c2n[nH]c3cc(Sc4ccccc4C(=O)NC)ccc23)c1 | 0%
30 | CSc1ccc(-c2cc3ncnc(SCC(=O)O)c3s2)cc1 | 0%
31 | COc1ccc(Nc2nccc(N3CCC(NC(=O)Nc4cc(C)ccc4C)C3)n2)cc1 (stereo not drawn) [GSK1379741] | 14%
32 | Cc1c(Cn2c(C)nn3c(=O)cc(N4CCOC(C)C4)nc23)cccc1C(F)(F)F (stereo not drawn) [GSK2344444] | 10%
33 | O=C1NC(=O)C(N2CCc3ccccc32)=C1c1cccc(Cl)c1 [SB-408010] | 0%
34 | Cn1ccc2ncnc(Oc3ccc(NC(=O)Nc4ccncc4)c(Cl)c3)c21 | 0%
35 | O=C(NOCC1CC1)c1ccc(F)c(F)c1Nc1ccc(I)cc1Cl | 0%
36 | Cc1ccc(NC(=O)c2ccnc(N3CCN(C)CC3)c2)cc1-c1ccc(C(=O)NCC2CC2)cc1 [GW775604] | 0%

Each compound was assayed on WEE2. Conditions: concentration: 1 μM, replicates: in singlicate; n = 1.

Row | SMILES | %Inh
37 | CC(C)(C)n1cnc2c(N)ncnc21 [SKF-97359] | 12%
38 | Cc1cccc(Cn2ccn3c(=O)cc(N4CCOCC4)nc23)c1 [GSK2297542] | 22%
39 | c1ccc(-c2cc(-c3c[nH]nc3-c3ccccn3)ccn2)cc1 [GW576604] | 0%
40 | O=C(Nc1cccc(-c2nn3ncccc3c2-c2ccnc(Nc3cccc(C(F)(F)F)c3)n2)c1)c1c(F)cccc1F [GSK299495] | 24%
41 | COc1cc2c(cc1OC[C@@H](O)CO)ncc1c3ccc(C#N)cc3[nH]c21 | 0%
42 | N#Cc1ccc(-c2cc(-c3c[nH]nc3-c3ccccn3)ccn2)cc1 [GW693028] | 0%
43 | Fc1ccc(-c2ncn(CCCN3CCOCC3)c2-c2ccccn2)cc1 [SB-211742] | 11%
44 | COc1ccc(Nc2nccc(N3CCC(NC(=O)Nc4cccc(C(C)=O)c4)C3)n2)cc1 (stereo not drawn) [GSK1379731] | 0%
45 | Cn1cc(-c2ccc3c(c2)CCN3C(=O)Cc2ccccc2Cl)c2c(N)ncnc21 [GSK2608885] | 0%
46 | CNc1ncnc2[nH]ncc12 [SKF-18355] | 0%
47 | Cc1cccc(-c2nc(Nc3ccc4ncsc4c3)c3ccccc3n2)n1 [GW867588] | 6%
48 | [2H]C([2H])(c1cccc(C(F)(F)F)c1C)n1ccn2c(=O)nc(N3CCOCC3)cc12 [GSK2336394] | 10%
49 | Cc1c2ccc(N(C)c3ccnc(Nc4cccc(S(N)(=O)=O)c4)n3)cc2nn1Cc1ccccc1.Cl.Cl [GW787226] | 6%
50 | O=C(c1ccc(-c2cc(-c3c[nH]nc3-c3ccccn3)ccn2)cc1)N1CCOCC1 [GW812171] | 0%
51 | CCn1cnc2c(N)ncnc21 [GW345098] | 14%
52 | Cl.Nc1ncnc2occ(-c3ccc(NC(=O)Nc4cc(C(F)(F)F)ccc4F)cc3)c12 [SB-707548] | 6%
53 | CC(=O)Nc1ccc(COc2ccc(Nc3ccnc4cc(-c5ccccn5)ccc34)cc2)cc1.Cl [GW440148] | 0%
54 | Cc1nnc(-c2ccc3occ(-c4ccc(C(C)O)cc4)c3c2)o1 (stereo not drawn) | 7%

Row | SMILES | %Inh
55 | Cc1nnc(-c2ccc3ncc(-c4ccc(S(C)=O)cc4)n3c2)o1 (stereo not drawn) | 13%
56 | c1ccc(-c2n[nH]cc2-c2ccnc3ccccc23)nc1 [GW271431] | 2%
57 | CCCCCc1nc2c(N)ncnc2n1CCCCC [SKF-97255] | 3%
58 | CN1c2ccc(CNc3ccc(F)cc3)cc2-c2c(cnn2C)S1(=O)=O | 0%
59 | NCC(NC(=O)c1cc(-c2cn[nH]c2)c(-c2ccnc3[nH]ccc23)s1)c1ccccc1.O=C(O)C(F)(F)F.O=C(O)C(F)(F)F (stereo not drawn) [GSK1325775] | 0%
60 | O=C(Nc1n[nH]c2cc(-c3cccc(F)c3)ccc12)C1CC1 [SB-735464] | 4%
61 | COc1ccc(COc2cc(-n3cnc4ccccc43)sc2C(N)=O)cc1 [GSK1024304] | 2%
62 | CN(C(=O)c1ccc(-c2cc(-c3c[nH]nc3-c3ccccn3)ccn2)cc1)C1CCOCC1 [GW810083] | 22%
63 | O=c1cc(N2CCOCC2)nc2n(Cc3cccc(Cl)c3Cl)c(C3CC3)nn12 [GSK2358994] | 0%
64 | COc1cc2ncn(-c3cc(OCc4sccc4Cl)c(C(N)=O)s3)c2cc1OC [GSK448459] | 5%
65 | CCc1ccnc(/C=C/c2n[nH]c3cc(Sc4ccccc4C(=O)NC)ccc23)c1 | 0%
66 | CSc1ccc(-c2cc3ncnc(SCC(=O)O)c3s2)cc1 | 15%
67 | COc1ccc(Nc2nccc(N3CCC(NC(=O)Nc4cc(C)ccc4C)C3)n2)cc1 (stereo not drawn) [GSK1379741] | 0%
68 | Cc1c(Cn2c(C)nn3c(=O)cc(N4CCOC(C)C4)nc23)cccc1C(F)(F)F (stereo not drawn) [GSK2344444] | 0%
69 | O=C1NC(=O)C(N2CCc3ccccc32)=C1c1cccc(Cl)c1 [SB-408010] | 4%
70 | Cn1ccc2ncnc(Oc3ccc(NC(=O)Nc4ccncc4)c(Cl)c3)c21 | 0%
71 | O=C(NOCC1CC1)c1ccc(F)c(F)c1Nc1ccc(I)cc1Cl | 0%
72 | Cc1ccc(NC(=O)c2ccnc(N3CCN(C)CC3)c2)cc1-c1ccc(C(=O)NCC2CC2)cc1 [GW775604] | 0%

From PMC5540273 (PLoS ONE, 2017)
